Source: PubChem BioAssay (several laboratories)
Hits are enriched below; roughly 1.1% of the tested compounds scored in any of these assays.
HDAC3 inhib: blocks human histone deacetylase 3; O15379; inhibition, % at 8.3 µM; recombinant HDAC3, fluorogenic peptide/trypsin coupled, fluorescence; AID 2718; 320,000 tested, 0.15% active; in the data active = inhibition above about 26%, passing the limit was not always enough; inconclusive = no clear call, values can overlap the other calls
Target sequence (O15379 whole entry, looked up): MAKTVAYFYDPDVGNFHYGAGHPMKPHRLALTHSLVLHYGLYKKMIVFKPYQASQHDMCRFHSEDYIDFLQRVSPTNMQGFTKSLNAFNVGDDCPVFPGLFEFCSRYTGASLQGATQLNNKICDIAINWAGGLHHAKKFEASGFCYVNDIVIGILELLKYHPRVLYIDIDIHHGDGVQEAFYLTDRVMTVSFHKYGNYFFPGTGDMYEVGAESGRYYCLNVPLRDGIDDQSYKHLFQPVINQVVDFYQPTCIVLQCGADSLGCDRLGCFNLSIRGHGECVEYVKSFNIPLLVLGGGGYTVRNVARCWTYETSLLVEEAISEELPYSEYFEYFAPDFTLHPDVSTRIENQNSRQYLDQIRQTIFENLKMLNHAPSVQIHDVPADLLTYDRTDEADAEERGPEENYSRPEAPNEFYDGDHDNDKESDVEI
IDE cell inh: inhibits human insulin-degrading enzyme in HEK cells; P14735; FAbetaB cleavage, fluorescence polarization; inhibition, % at 5.59 µM; 320,000 tested, 0.41% active; AID 434962;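 active = percent inhibition above the average of all tested compounds plus 3 SD, set per screening campaign, cut at about 16% in these data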;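 also: IDE supplied by intact live HEK cells; FP after avidin binding of uncleaved biotin substrate so inhibition keeps polarization high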
LANA-H2A inh: blocks KSHV LANA binding to histone H2A/H2B. inhibition, % (test concentration not listed). AID 2629. cell-free LANA-H2A/H2B peptide, fluorescence polarization. 320,000 tested, 0.6% active; in the data active = inhibition mostly above about 10%, no sharp cut-off; inactive = mostly below about 6.7%
IDE act: IDE (human) activation, cell-based; P14735; 340,000 tested, 0.073% active; HEK cells, FAbeta-B cleavage, fluorescence polarization; 0% vehicle, 100% cell-free pure enzyme wells; activation, % at 5.96 µM;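 active = activation above the mean of all tested compounds plus 3 SD, set per screening campaign, cut at about 17% in these data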
Large screens that a line does not name were inactive; ! = not confirmed by another sample.

Cc1cc(C)c(OCC(O)CN2CCN(C(=O)c3ccccc3)CC2)c(C)c1 (stereo not drawn)	none
O=C(Nc1ccc(N2CCCC2)cc1)C(Cl)c1ccccc1 (stereo not drawn)	LANA-H2A inh 28.2
O=C1c2ccccc2C(Nc2ccc3nc(-c4cccnc4)[nH]c3c2)N1Cc1ccco1 (stereo not drawn)	IDE act 18.4
CCN(C[C@H]1N[C@@](CC)(C(=O)OC)[C@H]2C(=O)N(Cc3ccccc3)C(=O)[C@@H]12)S(=O)(=O)c1ccc(-c2ccccc2)cc1	none
CCOC(=O)c1ccc(S(=O)(=O)N2CCN(C/C=C/c3ccccc3)CC2)cc1	none
C=CC[C@H](CC(=O)N(CCO)Cc1ccccc1)C(=O)N[C@H](COC(=O)[C@@H](CC=C)Cc1ccc(F)cc1)Cc1ccccc1	HDAC3 inhib 33
C[C@H](CO)N1C[C@H](C)[C@@H](CN(C)S(=O)(=O)c2ccc(F)cc2)Oc2ccc(NC(=O)Nc3ccc(C(F)(F)F)cc3)cc2C1=O	HDAC3 inhib inconclusive
N#Cc1ccc(COC(=O)CCc2c[nH]c3ccccc23)cc1	none
CCN(C[C@H]1N[C@@](Cc2ccccc2)(C(=O)OC)[C@H]2C(=O)N(C)C(=O)[C@@H]12)S(=O)(=O)c1ccc(OC)cc1	LANA-H2A inh active
Cc1cc(C)nc(NC(=O)/C=C/c2ccccc2Cl)n1	none
Cc1ccc(C(C)C)c(OCC(=O)Nc2ccc(N3CCOCC3)cc2N2CCOCC2)c1	none (no result: HDAC3 inhib, IDE cell inh, LANA-H2A inh)
O=C(CCOc1ccccc1)NCC(c1ccco1)N1CCCCC1 (stereo not drawn)	LANA-H2A inh 7.9
CC1(C)Cc2c(cnn2-c2ccc(F)cc2)C(NC(=O)Cn2cncn2)C1 (stereo not drawn)	LANA-H2A inh 50.8
COc1ccc(N(C(=O)c2ccc(S(=O)(=O)N3CCCC3)cc2)C2C=CS(=O)(=O)C2)cc1 (stereo not drawn)	none
COc1ccc2oc(C(=O)Nc3nc(C)cs3)c(C)c2c1	LANA-H2A inh 73.5
CC(=O)Nc1ccc(NC(=O)c2cc(-c3ccc(C)c(C)c3O)n[nH]2)cc1	none
CC(=O)N1c2ccccc2C(C)(c2ccccc2)CC1(C)C (stereo not drawn)	none
COc1ccc(-c2nc(N)n(C(=O)c3ccc(C)cc3)n2)cc1	HDAC3 inhib 32.0
O=C(NCCNC(=O)c1cc(OCC(F)(F)F)ccc1OCC(F)(F)F)Nc1cccc(C(F)(F)F)c1	HDAC3 inhib 36.3
O=C1/C(=C/c2ccc(O)cc2)SC(=S)N1Cc1cccnc1	IDE cell inh 21.5
CCOc1ccc(NC(=O)C(C)Oc2ccc(C#N)cc2)cc1S(=O)(=O)N1CCCC1 (stereo not drawn)	none
C#CCOCCOCCOCCNc1nc(N2CCN(C(=O)CCCCCCCCCCNC(=O)Cn3cc(CCCCCN)nn3)CC2)nc(N2CCN(C(=O)CCCCCCCCCCNC(=O)[C@H]([C@@H](C)CC)n3cc(CCCCCN)nn3)CC2)n1	IDE act 24.6
CN(c1ccccc1)S(=O)(=O)c1ccc(C(=O)NCC(c2ccco2)N2CCCCC2)cc1 (stereo not drawn)	LANA-H2A inh 38.6
CCC(=O)N1c2ccc(S(=O)(=O)NCCc3ccc(C)cc3)cc2CC1C (stereo not drawn)	LANA-H2A inh 14
COc1ccc(OC)c(C(=O)COC(=O)CN2C(=O)NC3(CCCCC3C)C2=O)c1 (stereo not drawn)	IDE act 22.2
CNCCCC12CCC(c3ccccc31)c1ccccc12	LANA-H2A inh 9.6!
COc1ccc2c(C)c(CC(=O)N3C[C@H]4C[C@@H](C3)c3cccc(=O)n3C4)c(=O)oc2c1OC	none
CC1(c2nnc(Cc3ccccc3)o2)CC(c2c(Cl)cccc2Cl)=NO1 (stereo not drawn)	IDE act 39.4
COc1cc(/C=C/C(=O)c2c(O)ccc3c(C)cc(=O)oc23)ccc1O	none
COc1ccc(-c2noc(CCC(=O)N3CCN(c4ccccc4Br)CC3)n2)cc1	none (no result: HDAC3 inhib, IDE cell inh, LANA-H2A inh)
O=C(O)c1nn(-c2cccc(Cl)c2)c(=O)cc1O	none
O=C(NC(=S)NCc1ccccc1)C1CC1	LANA-H2A inh 16.1 (no result: IDE act)
COc1ccccc1NC(=O)Cn1c(C)cc(=O)c2cccc(OC)c21	LANA-H2A inh 24.6 (no result: IDE act)
Cc1cc(S(=O)(=O)N2CCN(c3ccccc3F)CC2)ccc1-n1cnnn1	none
CCCSc1nc(N)nc2c1ncn2C1OC(CO)C(O)C1O (stereo not drawn)	none (no result: HDAC3 inhib, IDE cell inh, LANA-H2A inh)
CN(CC(=O)Nc1ccc(N2CCOCC2)cc1)CC(=O)Nc1ccc(Cl)cc1[N+](=O)[O-]	none
CCN1CCN(c2cc(C)c3cc(NC(=S)N4CCN(c5ccccc5)CC4)ccc3n2)CC1	IDE act 19.5
C[C@H]1CN([C@@H](C)CO)C(=O)c2cccc(NC(=O)Nc3ccc(C(F)(F)F)cc3)c2O[C@@H]1CN(C)S(=O)(=O)c1ccc(Cl)cc1	HDAC3 inhib 34.0, LANA-H2A inh 14.8
Cc1c(C(=O)OCC(=O)NCCc2ccc(S(N)(=O)=O)cc2)oc2ccccc12	none
O=C(Oc1csc(=S)n1C(=O)c1ccccc1)c1ccccc1	HDAC3 inhib 36.6
CCCC(=O)n1nc(-c2ccc(OC)cc2)nc1N	none
COc1ccc(-c2nc3ccccc3c(=O)n2CCCN2CCOCC2)cc1	LANA-H2A inh 16
Cc1ccc(NC(=O)CSc2ccc(Br)cc2)cc1S(=O)(=O)N1CCOCC1	none
COc1ccc(NS(=O)(=O)c2cc(NC(=O)COc3ccc(OC)cc3)ccc2N2CCOCC2)cc1	none
Cc1ccc(/C=N\NC(=O)COc2ccc(C)cc2[N+](=O)[O-])cc1	none
O=C1N/C(=C/c2ccc(N3CCCC3)cc2)C(=O)N1c1ccccc1	none
O=C(O)COc1ccc(C(NC(=O)c2c(F)cccc2F)NC(=O)c2c(F)cccc2F)cc1	none
CN(C(=O)CN1C(=O)S/C(=C\c2ccc(Cl)cc2)C1=O)C1CCS(=O)(=O)C1 (stereo not drawn)	LANA-H2A inh 11.3
CCOC(=O)C1CCCN(C(=O)c2cc(COc3ccc(C)nc3)on2)C1 (stereo not drawn)	LANA-H2A inh 18.1 (no result: IDE cell inh)
Cc1ccc(C)c(-n2ccnc2SCC(=O)c2c(N)n(C3CC3)c(=O)[nH]c2=O)c1	LANA-H2A inh active
Cc1ccc(S(=O)(=O)CCC(=O)OCC(=O)NC(C)c2ccc(F)cc2)cc1 (stereo not drawn)	none
Cc1cccn2c(=O)c3cc(C#N)c(=NC(=O)c4cccs4)n(CC(C)C)c3nc12	none
CCCCCn1nc(-c2ccccc2)c2nc3ccccc3nc21	LANA-H2A inh 29.9
COc1ccc(CCNC(=O)C2CCN(S(=O)(=O)c3ccc(F)cc3)CC2)cc1	none
COc1ccc(C2C(C(C)=O)=C(C)N=c3s/c(=C\c4ccco4)c(=O)n32)c(OC)c1 (stereo not drawn)	none
CC1=C(C(=O)OCC2CCCO2)C(c2ccc(Cl)c(Cl)c2)NC(=O)N1 (stereo not drawn)	none (no result: IDE act)
COc1cc(C2CC(=O)Oc3ccc(C(C)(C)C)cc32)cc(OC)c1OC (stereo not drawn)	none (no result: HDAC3 inhib, IDE cell inh, LANA-H2A inh)
Cc1nc2ccc(NC(=O)[C@@H](NC(=O)c3c(F)cccc3F)C(C)C)cc2s1	LANA-H2A inh active
CCCn1nnnc1SCC(=O)c1ccc2c(c1)OCCO2	HDAC3 inhib 49.8
CN(C(=O)CN1C(=O)S/C(=C\c2ccccc2)C1=O)C1CCS(=O)(=O)C1 (stereo not drawn)	none
O=C1C=C(c2ccccc2)C[C@@H](c2ccc3c(c2)OCO3)C1	none
Cc1ccc(Cl)cc1N1CCN(C(=O)CCCn2c(=O)c3cccn3c3cccnc32)CC1	none
COc1ccc(/C=C2\C(=N)N3N=C(CC(=O)N4CCOCC4)SC3=NC2=O)cc1	none
Cc1ccc(S(=O)(=O)Nc2ccccc2C(=O)N2CCN(C)CC2)cc1	LANA-H2A inh 102
CC1(C)C(C#N)=C(N)OC2=C1C(=O)CCC2	LANA-H2A inh 18
O=C1/C(=C/c2cccc(F)c2)Oc2cc(O)ccc21	none
CC1(c2ccccc2)CC(C)(C)N(C(N)=O)c2ccccc21 (stereo not drawn)	LANA-H2A inh 22
